Results on 26 targets are retold here after the supplement of paper PMC10849652.

The full data set covers some 8,800 targets. This sample favours those with a hit. About 0.5% of all pairs of compound and target were hits. Values without a mark were called inactive.

Common to all, as to experiment: log2 fold change, soluble protein after heating vs DMSO (PISA); higher = thermal stabilisation; K562 lysate, 10 uM; active = over 0.2 and 3.5 SD of the protein, either way, in both replicates (recomputed)
Compound in assay [1]: C1=CC=C(C=C1)[C@H](COC2=CC3=C(C=C2)NC(=O)N3)NC(=O)C4=CC=CN(C4=O)CC5=CC(=C(C=C5)F)F
The procedure, abridged: (§1)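 The values are log-two fold changes in thermal stability compared with solvent controls and come from duplicates. They were obtained by TMTpro 16plex LC-MS/MS, with channel sums equalised, on the supernatant after 21,000xg for 90 min. That supernatant came from crude K562 extract at 1 mg/mL protein treated with 10 μM compound for 30 min, heated for 3 min across 48°C-58°C, pooled and brought to 0.5% NP-40 at 4°C.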

Compound in assay [2]: CC1=C(SC2=C1C(=N[C@H](C3=NN=C(N32)C)CC(=O)N)C4=CC=C(C=C4)Cl)C
The procedure, abridged: as §1

Compound in assay [3]: CC1=C2C(=CC=C1)N=C(N(C2=O)C3=CC=CC=C3C)CN4C=NC5=C(N=CN=C54)N
The procedure, abridged:
as §1

Compound in assay [4]: Cc1sc2c(c1C)C(c1ccc(Cl)cc1)=N[C@@H](CC(=O)OC(C)(C)C)c1nnc(C)n1-2
Summed up: as §1

Compound in assay [5]: c1ccc([C@@H]2C[C@H]2NC2CCNCC2)cc1
Summed up:
as §1

Chain of UniProt Q969Q6 (Q969Q6 whole entry, looked up): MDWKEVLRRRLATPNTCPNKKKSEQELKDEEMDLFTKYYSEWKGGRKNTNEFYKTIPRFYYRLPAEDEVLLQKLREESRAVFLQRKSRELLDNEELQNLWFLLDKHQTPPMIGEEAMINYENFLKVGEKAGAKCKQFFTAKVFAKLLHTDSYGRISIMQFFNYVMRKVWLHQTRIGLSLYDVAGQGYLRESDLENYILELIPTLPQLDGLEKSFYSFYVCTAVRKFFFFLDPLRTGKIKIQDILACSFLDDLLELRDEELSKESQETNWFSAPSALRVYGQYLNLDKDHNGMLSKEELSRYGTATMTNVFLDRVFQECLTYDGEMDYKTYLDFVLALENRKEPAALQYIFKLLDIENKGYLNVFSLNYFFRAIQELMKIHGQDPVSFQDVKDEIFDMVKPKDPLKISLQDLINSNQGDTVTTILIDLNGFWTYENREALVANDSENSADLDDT
Chain of UniProt P11309 (P11309 whole entry, looked up): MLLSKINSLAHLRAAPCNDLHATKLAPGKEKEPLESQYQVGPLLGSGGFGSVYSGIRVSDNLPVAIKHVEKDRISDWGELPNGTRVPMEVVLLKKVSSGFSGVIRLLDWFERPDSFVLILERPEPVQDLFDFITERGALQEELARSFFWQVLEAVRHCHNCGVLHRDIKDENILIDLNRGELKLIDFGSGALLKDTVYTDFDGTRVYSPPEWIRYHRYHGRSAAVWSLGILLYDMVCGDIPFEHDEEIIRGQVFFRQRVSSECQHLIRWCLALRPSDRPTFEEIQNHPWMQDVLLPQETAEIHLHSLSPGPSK
Chain of UniProt Q14671 (Q14671 whole entry, looked up): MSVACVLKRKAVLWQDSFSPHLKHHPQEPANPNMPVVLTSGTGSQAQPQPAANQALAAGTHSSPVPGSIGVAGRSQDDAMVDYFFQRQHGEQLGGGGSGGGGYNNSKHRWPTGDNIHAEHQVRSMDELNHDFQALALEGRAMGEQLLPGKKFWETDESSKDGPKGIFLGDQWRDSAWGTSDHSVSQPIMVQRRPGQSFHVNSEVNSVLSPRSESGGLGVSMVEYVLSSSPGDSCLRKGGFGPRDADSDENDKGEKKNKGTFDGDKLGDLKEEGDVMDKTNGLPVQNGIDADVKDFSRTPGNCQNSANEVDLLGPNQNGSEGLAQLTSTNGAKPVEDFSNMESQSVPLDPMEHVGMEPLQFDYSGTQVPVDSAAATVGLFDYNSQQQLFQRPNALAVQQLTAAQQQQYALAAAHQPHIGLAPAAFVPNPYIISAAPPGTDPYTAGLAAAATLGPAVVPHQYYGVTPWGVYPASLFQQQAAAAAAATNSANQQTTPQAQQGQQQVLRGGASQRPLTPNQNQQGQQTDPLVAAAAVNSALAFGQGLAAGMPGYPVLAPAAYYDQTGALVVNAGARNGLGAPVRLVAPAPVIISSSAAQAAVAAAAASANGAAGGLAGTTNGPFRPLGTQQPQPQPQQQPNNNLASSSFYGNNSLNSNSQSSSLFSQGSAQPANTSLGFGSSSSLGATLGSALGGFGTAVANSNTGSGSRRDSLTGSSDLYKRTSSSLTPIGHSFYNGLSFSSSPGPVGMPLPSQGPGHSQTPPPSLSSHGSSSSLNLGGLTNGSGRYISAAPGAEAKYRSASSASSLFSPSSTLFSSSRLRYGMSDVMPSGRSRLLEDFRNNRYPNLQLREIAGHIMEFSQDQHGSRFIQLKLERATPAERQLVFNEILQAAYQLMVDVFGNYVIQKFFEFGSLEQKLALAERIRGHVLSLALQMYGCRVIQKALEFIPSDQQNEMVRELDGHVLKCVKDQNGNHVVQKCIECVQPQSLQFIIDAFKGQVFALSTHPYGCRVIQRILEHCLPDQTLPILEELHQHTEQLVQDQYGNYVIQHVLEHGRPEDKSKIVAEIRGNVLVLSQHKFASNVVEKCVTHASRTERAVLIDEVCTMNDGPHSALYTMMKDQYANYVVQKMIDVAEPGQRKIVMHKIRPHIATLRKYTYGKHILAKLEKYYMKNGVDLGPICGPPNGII
Chain of UniProt O00541 (O00541 whole entry, looked up): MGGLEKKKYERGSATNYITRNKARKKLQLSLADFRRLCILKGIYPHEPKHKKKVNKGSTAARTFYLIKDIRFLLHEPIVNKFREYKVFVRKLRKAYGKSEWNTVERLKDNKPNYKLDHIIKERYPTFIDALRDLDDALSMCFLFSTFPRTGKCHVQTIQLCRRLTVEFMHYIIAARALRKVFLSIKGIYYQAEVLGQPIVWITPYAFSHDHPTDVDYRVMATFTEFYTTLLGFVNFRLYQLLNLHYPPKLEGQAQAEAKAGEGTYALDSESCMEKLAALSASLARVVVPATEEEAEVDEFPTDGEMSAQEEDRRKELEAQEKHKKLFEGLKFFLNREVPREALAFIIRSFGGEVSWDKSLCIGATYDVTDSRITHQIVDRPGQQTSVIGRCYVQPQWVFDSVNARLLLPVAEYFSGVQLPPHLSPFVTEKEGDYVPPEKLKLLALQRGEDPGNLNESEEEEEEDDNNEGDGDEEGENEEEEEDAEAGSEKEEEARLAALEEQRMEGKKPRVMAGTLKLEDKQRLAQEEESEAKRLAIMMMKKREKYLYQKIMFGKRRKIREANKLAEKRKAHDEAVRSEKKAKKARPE
Chain of UniProt P18031 (P18031 whole entry, looked up): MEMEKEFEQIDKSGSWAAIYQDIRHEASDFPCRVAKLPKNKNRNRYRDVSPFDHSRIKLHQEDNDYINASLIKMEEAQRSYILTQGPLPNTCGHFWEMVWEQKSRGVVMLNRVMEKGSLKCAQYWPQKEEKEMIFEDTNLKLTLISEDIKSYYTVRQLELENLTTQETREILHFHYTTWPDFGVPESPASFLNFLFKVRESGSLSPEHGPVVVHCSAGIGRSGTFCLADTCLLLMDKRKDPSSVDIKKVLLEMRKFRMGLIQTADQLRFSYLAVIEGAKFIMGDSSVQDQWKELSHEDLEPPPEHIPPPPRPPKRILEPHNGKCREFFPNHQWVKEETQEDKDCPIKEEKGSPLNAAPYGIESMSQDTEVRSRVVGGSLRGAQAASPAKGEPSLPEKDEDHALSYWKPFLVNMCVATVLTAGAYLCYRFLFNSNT
Chain of UniProt Q96PU8 (Q96PU8 whole entry, looked up): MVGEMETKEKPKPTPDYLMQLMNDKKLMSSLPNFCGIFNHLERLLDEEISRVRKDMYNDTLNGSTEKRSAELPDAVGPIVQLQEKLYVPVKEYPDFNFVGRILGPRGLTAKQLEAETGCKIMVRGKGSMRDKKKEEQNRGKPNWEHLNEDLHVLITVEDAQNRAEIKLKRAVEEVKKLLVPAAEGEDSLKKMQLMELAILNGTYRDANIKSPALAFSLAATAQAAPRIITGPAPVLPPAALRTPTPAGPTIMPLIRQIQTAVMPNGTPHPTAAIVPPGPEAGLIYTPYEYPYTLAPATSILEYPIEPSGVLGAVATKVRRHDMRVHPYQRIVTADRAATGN
Chain of UniProt Q9H0N5 (Q9H0N5 whole entry, looked up): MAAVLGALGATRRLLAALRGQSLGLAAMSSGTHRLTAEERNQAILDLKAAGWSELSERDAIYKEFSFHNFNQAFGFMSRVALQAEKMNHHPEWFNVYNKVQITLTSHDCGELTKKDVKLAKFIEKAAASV
Chain of UniProt P54278 (P54278 whole entry, looked up): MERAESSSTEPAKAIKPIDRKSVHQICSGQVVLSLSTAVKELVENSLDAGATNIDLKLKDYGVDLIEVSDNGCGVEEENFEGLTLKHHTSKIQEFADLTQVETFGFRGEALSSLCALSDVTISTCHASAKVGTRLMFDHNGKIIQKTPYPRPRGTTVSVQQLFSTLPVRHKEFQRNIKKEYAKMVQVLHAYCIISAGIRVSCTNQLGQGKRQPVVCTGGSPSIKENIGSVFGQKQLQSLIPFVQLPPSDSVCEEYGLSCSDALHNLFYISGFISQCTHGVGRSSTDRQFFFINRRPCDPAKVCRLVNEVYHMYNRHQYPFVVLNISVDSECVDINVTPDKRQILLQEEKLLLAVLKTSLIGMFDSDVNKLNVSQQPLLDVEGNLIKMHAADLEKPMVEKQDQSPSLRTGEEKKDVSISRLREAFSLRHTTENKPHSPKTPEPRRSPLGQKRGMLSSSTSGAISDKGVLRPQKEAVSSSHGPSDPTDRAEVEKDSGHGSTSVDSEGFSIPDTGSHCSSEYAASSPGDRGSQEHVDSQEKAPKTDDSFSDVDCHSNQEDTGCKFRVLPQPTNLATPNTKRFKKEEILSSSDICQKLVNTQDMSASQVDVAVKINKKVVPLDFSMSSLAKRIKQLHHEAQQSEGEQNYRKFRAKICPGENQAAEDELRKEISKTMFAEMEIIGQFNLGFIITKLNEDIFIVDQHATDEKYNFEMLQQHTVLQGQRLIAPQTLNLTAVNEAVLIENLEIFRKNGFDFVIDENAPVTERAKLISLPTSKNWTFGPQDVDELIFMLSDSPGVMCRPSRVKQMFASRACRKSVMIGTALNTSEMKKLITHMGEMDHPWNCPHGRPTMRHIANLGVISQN
Chain of UniProt Q10713 (Q10713 whole entry, looked up): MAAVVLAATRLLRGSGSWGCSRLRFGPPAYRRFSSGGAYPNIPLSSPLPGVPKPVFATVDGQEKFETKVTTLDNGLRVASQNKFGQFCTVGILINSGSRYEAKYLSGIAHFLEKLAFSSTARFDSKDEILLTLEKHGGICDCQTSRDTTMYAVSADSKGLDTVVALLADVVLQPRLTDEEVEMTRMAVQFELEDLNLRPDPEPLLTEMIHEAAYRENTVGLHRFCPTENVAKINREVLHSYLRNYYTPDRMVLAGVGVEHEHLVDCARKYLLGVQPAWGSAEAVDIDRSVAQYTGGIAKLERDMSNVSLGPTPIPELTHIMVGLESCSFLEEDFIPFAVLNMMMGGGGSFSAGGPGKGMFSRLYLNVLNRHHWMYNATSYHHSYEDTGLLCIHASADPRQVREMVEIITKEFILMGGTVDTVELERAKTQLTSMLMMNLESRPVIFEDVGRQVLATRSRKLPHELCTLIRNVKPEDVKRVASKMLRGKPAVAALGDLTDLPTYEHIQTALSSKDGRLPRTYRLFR
Chain of UniProt P07737 (P07737 whole entry, looked up): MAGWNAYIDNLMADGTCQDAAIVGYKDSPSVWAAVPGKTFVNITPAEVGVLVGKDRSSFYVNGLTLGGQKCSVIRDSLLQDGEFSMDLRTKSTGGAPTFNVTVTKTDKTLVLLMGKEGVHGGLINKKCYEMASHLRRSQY

For PPP2R5C isoform 2 (UniProt Q13362), the log2 fold change in assay [1] was -0.016; in assay [2], 0.224; in assay [3], 0.004; in assay [4] it was -0.136; in assay [5], 0.026.
On to PPP3CA isoform 2 (UniProt Q08209), for which the log2 fold change in assay [1] is -0.026; in assay [2] it was -0.115; in assay [3] it was -0.017; in assay [4], 0.004; in assay [5], 0.043.
For POLR2G (UniProt P62487) the same measures were 0.018, 0.021, -0.003, 0.007 and -0.108.
For PCIF1 (UniProt Q9H4Z3) the same measures were -0.015, -0.013, 0.026, 0.066 and -0.111.
As for PRKACA (UniProt P17612), the log2 fold change in assay [1] is 0.029; in assay [2] it was 0.019; in assay [3], 0.008; in assay [4], -0.013; in assay [5], -0.245.
The matching figures for PTPN1 (UniProt P18031): -0.006, 0.008, 0.01, -0.026 and 0.005.
For PRIM1 (UniProt P49642) the same measures were 0.009, -0.051, -0.018, -0.006 and 0.047.
For PMPCA (UniProt Q10713), the log2 fold change in assay [1] is 0.019; in assay [2] it was 0.031; in assay [3], 0.028; in assay [4] it was -0.013; in assay [5], -0.012.
The matching figures for PUM1 isoform 3 (UniProt Q14671): -0.057, 0.048, 0.024, -0.003 and 0.054.
With PIK3CB (UniProt P42338), the log2 fold change is -0.066 in assay [1]; -0.054 in assay [2]; 0.518 (active) in assay [3]; -0.049 in assay [4]; -0.033 in assay [5].
The matching figures for QKI (UniProt Q96PU8): -0.071, -0.001, -0.023, 0.04 and -0.034.
For the target PPP2R3C (UniProt Q969Q6), the log2 fold change in assay [1] is -0.044; in assay [2] it was 0.006; in assay [3], 0.042; in assay [4], -0.052; in assay [5], 0.059.
The matching figures for PIK3R2 (UniProt O00459): 0.002, -0.058, 0.272, 0.024 and -0.007.
Regarding PFN1 (UniProt P07737), the log2 fold change was -0.004 in assay [1]; 0.009 in assay [2]; 0 in assay [3]; -0.004 in assay [4]; -0.007 in assay [5].
Regarding PELO (UniProt Q9BRX2), the log2 fold change was -0.014 in assay [1]; 0.05 in assay [2]; 0.034 in assay [3]; 0.087 in assay [4]; 0.27 in assay [5].
Regarding PRKCSH (UniProt P14314), the log2 fold change in assay [1] is 0; in assay [2] it was -0.002; in assay [3] it was -0.017; in assay [4], 0.041; in assay [5], 0.021.
For PCBD2 (UniProt Q9H0N5) the same measures were -0.019, 0.048, 0.002, -0.011 and -0.172.
For PIM1 isoform 2 (UniProt P11309) the same measures were -0.115, -0.046, -0.127, -0.025 and -0.191.
The matching figures for PFAS (UniProt O15067): 0.007, 0.017, 0.02, 0.042 and 0.023.
As for PMS2 (UniProt P54278), the log2 fold change in assay [1] was -0.021; in assay [2], 0.005; in assay [3] it was 0.024; in assay [4], -0.031; in assay [5], 0.039.
For PREP (UniProt P48147) the same measures were 0.006, 0.02, 0.013, -0.02 and 0.03.
In the case of PHGDH (UniProt O43175), the log2 fold change is -0.014 in assay [1]; 0.017 in assay [2]; 0.047 in assay [3]; 0.046 in assay [4]; 0.052 in assay [5].
For PDXK (UniProt O00764) the same measures were 0.014, -0.039, -0.029, -0.028 and -0.056.
For PES1 (UniProt O00541) the same measures were 0.027, 0.016, 0.019, 0.016 and 0.02.
For PDF (UniProt Q9HBH1), the log2 fold change in assay [1] is -0.056; in assay [2], -0.007; in assay [3], -0.024; in assay [4], 0.024; in assay [5] it was 0.028.
The matching figures for PRMT8 (UniProt Q9NR22): -0.016, 0.031, 0.01, -0.041 and -0.147.
